# Reference: publication PMC7862700, “An all-to-all approach to the identification of sequence-specific readers for epigenetic DNA modifications on cytosine”
# Experiments:
# Assay in all cases: DAPPL (digital affinity profiling via proximity ligation, sequencing); 10 mM Tris-HCl pH 7.5, 50 mM NaCl, 1 mM DTT, 4% glycerol, room temperature, 30 min; GST-TFs on glutathione beads, 16-mer random dsDNA library, 0.1% formaldehyde crosslink after washing; high values mean tight binding
# FLI1 = target: T1, FLI1 (Homo sapiens, UniProt Q01543 1-452); settings: protein: recombinant; tags: N-terminal GST; dsDNA, one strand shown
# T1 sequence: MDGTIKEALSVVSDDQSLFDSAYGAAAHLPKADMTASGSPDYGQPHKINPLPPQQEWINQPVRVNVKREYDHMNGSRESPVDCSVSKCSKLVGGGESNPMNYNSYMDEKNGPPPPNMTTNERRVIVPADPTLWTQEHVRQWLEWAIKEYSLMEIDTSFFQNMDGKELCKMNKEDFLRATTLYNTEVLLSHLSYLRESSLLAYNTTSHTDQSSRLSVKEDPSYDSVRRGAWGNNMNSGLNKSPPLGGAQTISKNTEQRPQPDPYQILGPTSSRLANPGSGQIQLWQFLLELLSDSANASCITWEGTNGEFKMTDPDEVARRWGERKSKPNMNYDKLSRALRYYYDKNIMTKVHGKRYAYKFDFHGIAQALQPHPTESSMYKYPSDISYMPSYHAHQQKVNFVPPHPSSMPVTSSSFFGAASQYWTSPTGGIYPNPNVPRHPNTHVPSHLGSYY
# Summary of the method: (§1)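 A tag-only sample was pooled with DNA-barcoded human transcription factors that had been expressed in yeast as GST fusions and captured on glutathione beads. The pools were incubated for 30 min at room temperature with 200 nmole of a random double-stranded 16-mer DNA library in Tris/NaCl/DTT/glycerol buffer, then washed, crosslinked with 0.1% formaldehyde, proximity-ligated (BsaI/T4 ligase, 1 h, 37 °C), PCR-amplified and sequenced on an Illumina NextSeq500. Binding signal is each hexamer's read frequency for a factor divided by its frequency for the tag-only sample.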
# ELK1 = target: T2, ELK1 (Homo sapiens, UniProt P19419 1-428); settings: protein: recombinant; tags: N-terminal GST; dsDNA, one strand shown
# T2 sequence: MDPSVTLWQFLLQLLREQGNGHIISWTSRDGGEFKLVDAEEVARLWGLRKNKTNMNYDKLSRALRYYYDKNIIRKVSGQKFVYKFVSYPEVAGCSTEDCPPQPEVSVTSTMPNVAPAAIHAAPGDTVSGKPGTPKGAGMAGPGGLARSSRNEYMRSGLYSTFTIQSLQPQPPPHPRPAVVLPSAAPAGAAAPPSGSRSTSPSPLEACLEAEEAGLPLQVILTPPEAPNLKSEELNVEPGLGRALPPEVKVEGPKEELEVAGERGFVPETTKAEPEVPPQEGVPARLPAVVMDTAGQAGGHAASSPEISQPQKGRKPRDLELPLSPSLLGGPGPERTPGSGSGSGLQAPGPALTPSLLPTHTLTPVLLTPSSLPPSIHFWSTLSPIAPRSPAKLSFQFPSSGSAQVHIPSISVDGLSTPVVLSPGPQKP
# Summary of the method: as §1
# GABPA = target: T3, GABPA (Homo sapiens, UniProt Q06546 1-454); settings: protein: recombinant; tags: N-terminal GST; dsDNA, one strand shown
# T3 sequence: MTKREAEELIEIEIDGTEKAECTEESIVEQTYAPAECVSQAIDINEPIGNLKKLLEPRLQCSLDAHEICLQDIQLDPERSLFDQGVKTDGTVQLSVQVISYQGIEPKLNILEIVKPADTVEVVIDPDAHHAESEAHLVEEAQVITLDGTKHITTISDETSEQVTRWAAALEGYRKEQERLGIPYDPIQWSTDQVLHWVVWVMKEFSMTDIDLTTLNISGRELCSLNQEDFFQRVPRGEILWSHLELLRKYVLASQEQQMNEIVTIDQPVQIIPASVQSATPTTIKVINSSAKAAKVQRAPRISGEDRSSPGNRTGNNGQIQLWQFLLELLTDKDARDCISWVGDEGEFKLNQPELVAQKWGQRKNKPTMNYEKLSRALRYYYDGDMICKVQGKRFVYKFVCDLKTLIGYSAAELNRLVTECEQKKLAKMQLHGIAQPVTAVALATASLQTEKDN
# Summary of the method: as §1
# ERG = target: T4, ERG (Homo sapiens, UniProt P11308 1-479); settings: protein: recombinant; tags: N-terminal GST; dsDNA, one strand shown
# T4 sequence: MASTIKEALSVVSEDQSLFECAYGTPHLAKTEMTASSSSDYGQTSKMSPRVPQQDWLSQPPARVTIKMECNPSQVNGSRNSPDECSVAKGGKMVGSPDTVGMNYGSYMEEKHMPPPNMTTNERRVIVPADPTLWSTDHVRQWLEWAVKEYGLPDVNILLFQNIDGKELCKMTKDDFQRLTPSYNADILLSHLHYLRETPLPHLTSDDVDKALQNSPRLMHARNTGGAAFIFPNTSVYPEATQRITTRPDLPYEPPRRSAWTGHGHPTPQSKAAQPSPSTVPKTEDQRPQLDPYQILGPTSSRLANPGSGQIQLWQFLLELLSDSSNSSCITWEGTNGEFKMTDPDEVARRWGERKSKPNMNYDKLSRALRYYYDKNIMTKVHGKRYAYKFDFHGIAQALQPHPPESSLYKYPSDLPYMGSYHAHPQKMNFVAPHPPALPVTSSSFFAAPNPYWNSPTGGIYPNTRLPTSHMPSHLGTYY
# Summary of the method: as §1
# ELF1 = ELF1 (Homo sapiens, UniProt P32519 1-619); settings: protein: recombinant; tags: N-terminal GST; dsDNA, one strand shown
# Summary of the method: as §1
# EHF = target: T5, EHF (Homo sapiens, UniProt Q9NZC4 1-300); settings: protein: recombinant; tags: N-terminal GST; dsDNA, one strand shown
# T5 sequence: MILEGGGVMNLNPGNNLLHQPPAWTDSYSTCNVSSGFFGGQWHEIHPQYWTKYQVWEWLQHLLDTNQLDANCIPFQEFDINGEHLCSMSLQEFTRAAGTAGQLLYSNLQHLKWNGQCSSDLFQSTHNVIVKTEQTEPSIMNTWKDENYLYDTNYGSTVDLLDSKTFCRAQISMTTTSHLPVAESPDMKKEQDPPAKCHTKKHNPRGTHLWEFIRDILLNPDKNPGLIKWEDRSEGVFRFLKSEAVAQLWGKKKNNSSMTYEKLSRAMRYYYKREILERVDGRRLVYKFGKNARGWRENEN
# Summary of the method: as §1
# SPI1 = SPI1 (Homo sapiens, UniProt P17947 1-270); settings: protein: recombinant; tags: N-terminal GST; dsDNA, one strand shown
# Summary of the method: as §1
# SPIB = SPIB (Homo sapiens, UniProt Q01892 1-262); settings: protein: recombinant; tags: N-terminal GST; dsDNA, one strand shown
# Summary of the method: as §1
# ELK3 = target: T6, ELK3 (Homo sapiens, UniProt P41970 1-407); settings: protein: recombinant; tags: N-terminal GST; dsDNA, one strand shown
# T6 sequence: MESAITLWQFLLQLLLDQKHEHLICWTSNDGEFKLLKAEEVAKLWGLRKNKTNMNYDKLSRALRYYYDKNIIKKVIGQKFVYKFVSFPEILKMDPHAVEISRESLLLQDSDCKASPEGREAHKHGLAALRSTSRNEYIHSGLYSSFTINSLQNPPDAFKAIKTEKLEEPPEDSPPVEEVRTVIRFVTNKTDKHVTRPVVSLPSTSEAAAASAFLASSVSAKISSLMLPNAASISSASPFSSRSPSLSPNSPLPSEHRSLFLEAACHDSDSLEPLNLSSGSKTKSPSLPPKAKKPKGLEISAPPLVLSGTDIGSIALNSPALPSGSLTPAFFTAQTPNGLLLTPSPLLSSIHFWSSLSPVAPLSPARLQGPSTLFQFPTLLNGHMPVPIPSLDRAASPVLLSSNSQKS
# Summary of the method: as §1
# FEV = target: T7, FEV (Homo sapiens, UniProt Q99581 1-238); settings: protein: recombinant; tags: N-terminal GST; dsDNA, one strand shown
# T7 sequence: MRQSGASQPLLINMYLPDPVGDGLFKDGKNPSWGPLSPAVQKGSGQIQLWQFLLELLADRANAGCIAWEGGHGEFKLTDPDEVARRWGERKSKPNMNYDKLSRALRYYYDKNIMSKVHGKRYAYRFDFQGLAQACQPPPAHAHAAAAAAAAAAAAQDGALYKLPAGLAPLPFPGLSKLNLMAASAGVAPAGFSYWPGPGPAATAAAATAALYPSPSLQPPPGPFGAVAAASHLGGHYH
# Summary of the method: as §1
# ETV5 = ETV5 (Homo sapiens, UniProt P41161 1-510); settings: protein: recombinant; tags: N-terminal GST; dsDNA, one strand shown
# Summary of the method: as §1
# HSF1 = HSF1 (Homo sapiens, UniProt Q00613 1-529); settings: protein: recombinant; tags: N-terminal GST; chain copies: 3; dsDNA, one strand shown
# Summary of the method: as §1
# SPIC = target: T8, SPIC (Homo sapiens, UniProt Q8N5J4 1-248); settings: protein: recombinant; tags: N-terminal GST; dsDNA, one strand shown
# T8 sequence: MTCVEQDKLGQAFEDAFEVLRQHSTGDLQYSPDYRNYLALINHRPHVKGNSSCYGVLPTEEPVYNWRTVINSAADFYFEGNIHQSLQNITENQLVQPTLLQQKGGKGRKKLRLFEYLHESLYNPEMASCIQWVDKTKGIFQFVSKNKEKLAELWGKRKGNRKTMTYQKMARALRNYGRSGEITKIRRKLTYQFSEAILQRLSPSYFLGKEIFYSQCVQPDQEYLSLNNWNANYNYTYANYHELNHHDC
# Summary of the method: as §1
# ELF4 = ELF4 (Homo sapiens, UniProt Q99607 1-663); settings: protein: recombinant; tags: N-terminal GST; dsDNA, one strand shown
# Summary of the method: as §1
# ELK4 = target: T9, ELK4 (Homo sapiens, UniProt P28324-2 1-405); settings: protein: recombinant; tags: N-terminal GST; dsDNA, one strand shown
# T9 sequence: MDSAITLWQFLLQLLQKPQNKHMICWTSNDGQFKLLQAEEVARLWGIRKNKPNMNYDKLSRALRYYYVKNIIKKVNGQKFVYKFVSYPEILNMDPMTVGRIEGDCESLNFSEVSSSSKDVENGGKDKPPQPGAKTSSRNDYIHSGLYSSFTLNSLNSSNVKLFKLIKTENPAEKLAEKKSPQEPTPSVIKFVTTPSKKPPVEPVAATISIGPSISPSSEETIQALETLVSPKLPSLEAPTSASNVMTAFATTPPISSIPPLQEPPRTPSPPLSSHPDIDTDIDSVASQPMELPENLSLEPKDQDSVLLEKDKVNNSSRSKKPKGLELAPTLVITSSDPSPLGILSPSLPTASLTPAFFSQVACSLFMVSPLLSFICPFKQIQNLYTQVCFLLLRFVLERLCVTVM
# Summary of the method: as §1
# ETV2 = target: T10, ETV2 (Homo sapiens, UniProt O00321 1-342); settings: protein: recombinant; tags: N-terminal GST; dsDNA, one strand shown
# T10 sequence: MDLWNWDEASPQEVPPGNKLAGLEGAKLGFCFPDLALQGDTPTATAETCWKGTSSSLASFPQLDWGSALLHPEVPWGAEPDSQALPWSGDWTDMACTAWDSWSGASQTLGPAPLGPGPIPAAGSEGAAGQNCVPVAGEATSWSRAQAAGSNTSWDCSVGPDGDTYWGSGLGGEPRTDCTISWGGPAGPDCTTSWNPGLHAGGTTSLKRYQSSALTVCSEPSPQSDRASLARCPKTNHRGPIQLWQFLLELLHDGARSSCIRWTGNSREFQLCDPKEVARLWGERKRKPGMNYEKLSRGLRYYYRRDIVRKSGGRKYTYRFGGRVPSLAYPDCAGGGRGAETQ
# Summary of the method: as §1
# ELF3 = target: T11, ELF3 (Homo sapiens, UniProt P78545 1-371); settings: protein: recombinant; tags: N-terminal GST; dsDNA, one strand shown
# T11 sequence: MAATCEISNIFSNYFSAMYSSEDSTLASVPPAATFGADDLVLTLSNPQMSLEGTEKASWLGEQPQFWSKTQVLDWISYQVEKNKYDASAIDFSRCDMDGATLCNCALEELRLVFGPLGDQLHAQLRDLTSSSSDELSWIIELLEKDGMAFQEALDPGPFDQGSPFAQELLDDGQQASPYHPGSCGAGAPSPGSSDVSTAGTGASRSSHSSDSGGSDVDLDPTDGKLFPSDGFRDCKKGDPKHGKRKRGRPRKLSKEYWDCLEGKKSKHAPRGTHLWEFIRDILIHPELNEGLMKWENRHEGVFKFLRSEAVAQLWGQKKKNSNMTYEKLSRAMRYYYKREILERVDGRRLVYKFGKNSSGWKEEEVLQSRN
# Summary of the method: as §1
# CRX = CRX (Homo sapiens, UniProt O43186 1-299); settings: protein: recombinant; tags: N-terminal GST; dsDNA, one strand shown
# Summary of the method: as §1
# ETV1 = ETV1 (Homo sapiens, UniProt P50549 1-477); settings: protein: recombinant; tags: N-terminal GST; dsDNA, one strand shown
# Summary of the method: as §1
# Chain of ETV5 (P41161 whole entry): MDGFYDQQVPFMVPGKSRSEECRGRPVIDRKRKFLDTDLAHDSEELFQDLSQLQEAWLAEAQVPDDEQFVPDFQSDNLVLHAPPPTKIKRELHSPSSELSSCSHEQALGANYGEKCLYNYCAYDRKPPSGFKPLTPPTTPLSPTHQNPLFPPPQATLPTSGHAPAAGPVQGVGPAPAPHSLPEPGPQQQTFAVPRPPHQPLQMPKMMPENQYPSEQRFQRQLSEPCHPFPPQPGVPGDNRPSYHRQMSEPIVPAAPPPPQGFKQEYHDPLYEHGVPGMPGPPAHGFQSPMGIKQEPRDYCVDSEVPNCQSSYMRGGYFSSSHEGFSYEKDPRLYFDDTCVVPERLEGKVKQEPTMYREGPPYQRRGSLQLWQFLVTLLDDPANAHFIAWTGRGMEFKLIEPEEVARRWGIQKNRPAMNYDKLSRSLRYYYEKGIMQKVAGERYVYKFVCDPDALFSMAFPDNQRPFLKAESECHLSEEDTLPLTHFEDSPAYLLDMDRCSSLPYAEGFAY
# Chain of ELF1 (P32519 whole entry): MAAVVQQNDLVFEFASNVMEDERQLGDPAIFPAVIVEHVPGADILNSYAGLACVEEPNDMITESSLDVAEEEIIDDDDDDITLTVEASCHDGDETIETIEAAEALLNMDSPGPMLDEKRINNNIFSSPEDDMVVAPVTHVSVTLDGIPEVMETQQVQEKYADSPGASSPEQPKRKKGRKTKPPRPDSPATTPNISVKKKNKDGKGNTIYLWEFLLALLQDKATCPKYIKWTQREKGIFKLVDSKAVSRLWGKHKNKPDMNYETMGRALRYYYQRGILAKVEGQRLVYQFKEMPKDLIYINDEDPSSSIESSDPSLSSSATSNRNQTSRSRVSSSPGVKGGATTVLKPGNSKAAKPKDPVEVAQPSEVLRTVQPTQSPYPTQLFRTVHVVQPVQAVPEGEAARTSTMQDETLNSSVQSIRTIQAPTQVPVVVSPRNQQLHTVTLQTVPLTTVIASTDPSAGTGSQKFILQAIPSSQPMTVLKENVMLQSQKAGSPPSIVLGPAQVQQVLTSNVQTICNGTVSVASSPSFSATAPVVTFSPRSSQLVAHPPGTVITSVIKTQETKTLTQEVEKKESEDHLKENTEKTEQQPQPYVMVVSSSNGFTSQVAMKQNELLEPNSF
# Chain of HSF1 (Q00613 whole entry): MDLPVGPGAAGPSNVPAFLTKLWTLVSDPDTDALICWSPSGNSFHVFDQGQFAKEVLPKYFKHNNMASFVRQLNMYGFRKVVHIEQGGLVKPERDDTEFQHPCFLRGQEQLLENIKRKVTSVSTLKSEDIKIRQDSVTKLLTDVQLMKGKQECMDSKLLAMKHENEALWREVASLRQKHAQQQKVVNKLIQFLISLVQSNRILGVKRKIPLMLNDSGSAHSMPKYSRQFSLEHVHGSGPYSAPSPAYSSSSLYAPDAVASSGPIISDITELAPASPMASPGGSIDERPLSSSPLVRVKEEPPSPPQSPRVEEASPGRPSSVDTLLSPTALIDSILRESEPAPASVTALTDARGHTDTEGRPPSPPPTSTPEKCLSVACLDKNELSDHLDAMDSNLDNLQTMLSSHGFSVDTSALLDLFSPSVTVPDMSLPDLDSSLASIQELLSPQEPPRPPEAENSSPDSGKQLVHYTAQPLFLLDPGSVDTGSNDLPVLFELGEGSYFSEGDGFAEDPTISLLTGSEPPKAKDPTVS
# Chain of SPIB (Q01892 whole entry): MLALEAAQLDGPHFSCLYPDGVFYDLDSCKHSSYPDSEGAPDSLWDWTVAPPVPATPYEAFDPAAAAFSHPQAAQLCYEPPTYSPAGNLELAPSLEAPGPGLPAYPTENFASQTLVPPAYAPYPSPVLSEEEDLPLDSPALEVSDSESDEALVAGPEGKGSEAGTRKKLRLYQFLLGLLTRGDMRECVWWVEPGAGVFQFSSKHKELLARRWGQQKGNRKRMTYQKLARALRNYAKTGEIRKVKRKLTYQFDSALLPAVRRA
# Chain of ETV1 (P50549 whole entry): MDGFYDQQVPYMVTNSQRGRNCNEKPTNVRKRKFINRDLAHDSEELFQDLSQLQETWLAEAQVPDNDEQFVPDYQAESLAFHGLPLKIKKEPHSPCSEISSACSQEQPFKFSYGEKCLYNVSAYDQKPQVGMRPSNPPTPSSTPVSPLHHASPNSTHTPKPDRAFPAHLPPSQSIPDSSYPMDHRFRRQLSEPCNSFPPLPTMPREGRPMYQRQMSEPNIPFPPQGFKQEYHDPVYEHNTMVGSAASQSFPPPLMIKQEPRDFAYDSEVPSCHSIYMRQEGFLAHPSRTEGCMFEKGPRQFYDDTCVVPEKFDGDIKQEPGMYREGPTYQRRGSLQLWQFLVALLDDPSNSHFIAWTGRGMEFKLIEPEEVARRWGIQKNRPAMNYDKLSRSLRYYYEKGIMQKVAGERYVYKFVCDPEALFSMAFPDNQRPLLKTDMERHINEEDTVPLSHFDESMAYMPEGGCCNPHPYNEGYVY
# Chain of CRX (O43186 whole entry): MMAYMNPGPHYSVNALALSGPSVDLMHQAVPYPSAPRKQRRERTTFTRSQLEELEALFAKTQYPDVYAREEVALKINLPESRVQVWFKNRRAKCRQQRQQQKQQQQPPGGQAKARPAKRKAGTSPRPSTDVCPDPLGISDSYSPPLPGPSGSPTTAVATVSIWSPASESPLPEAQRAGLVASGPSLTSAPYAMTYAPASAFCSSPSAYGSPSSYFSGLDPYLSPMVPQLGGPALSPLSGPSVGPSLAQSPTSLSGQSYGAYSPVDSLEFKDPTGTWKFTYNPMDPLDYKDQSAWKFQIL
# Chain of ELF4 (Q99607 whole entry): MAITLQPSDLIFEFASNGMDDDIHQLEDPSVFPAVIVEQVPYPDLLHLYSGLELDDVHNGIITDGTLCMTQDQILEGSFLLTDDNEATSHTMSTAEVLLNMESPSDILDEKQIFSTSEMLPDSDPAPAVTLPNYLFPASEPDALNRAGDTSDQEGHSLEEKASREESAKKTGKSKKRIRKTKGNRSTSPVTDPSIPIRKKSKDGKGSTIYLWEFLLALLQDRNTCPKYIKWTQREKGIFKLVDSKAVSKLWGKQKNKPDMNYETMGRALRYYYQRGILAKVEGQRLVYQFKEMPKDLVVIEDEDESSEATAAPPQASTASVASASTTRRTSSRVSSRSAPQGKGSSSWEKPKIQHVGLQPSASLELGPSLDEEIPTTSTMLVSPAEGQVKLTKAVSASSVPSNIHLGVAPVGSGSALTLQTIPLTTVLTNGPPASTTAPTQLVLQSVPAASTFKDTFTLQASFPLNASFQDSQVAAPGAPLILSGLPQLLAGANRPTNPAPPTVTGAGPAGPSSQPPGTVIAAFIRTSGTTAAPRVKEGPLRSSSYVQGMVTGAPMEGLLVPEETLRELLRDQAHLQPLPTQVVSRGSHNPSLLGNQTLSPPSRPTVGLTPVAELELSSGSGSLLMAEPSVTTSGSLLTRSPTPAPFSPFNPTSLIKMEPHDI
sequence,measurement,setting,value
CTCCAA,binding signal,FLI1,"1.23 fold enrichment (6-mer frequency, TF over GST control)"
same,binding signal,ELK1,"1.41 fold enrichment (6-mer frequency, TF over GST control)"
same,binding signal,GABPA,"1.4 fold enrichment (6-mer frequency, TF over GST control)"
same,binding signal,ERG,"1.32 fold enrichment (6-mer frequency, TF over GST control)"
same,binding signal,ELF1,"1.3 fold enrichment (6-mer frequency, TF over GST control)"
same,binding signal,EHF,"1.26 fold enrichment (6-mer frequency, TF over GST control)"
same,binding signal,SPI1,"1.29 fold enrichment (6-mer frequency, TF over GST control)"
same,binding signal,SPIB,"1.31 fold enrichment (6-mer frequency, TF over GST control)"
same,binding signal,ELK3,"1.25 fold enrichment (6-mer frequency, TF over GST control)"
same,binding signal,FEV,"1.29 fold enrichment (6-mer frequency, TF over GST control)"
same,binding signal,ETV5,"1.3 fold enrichment (6-mer frequency, TF over GST control)"
same,binding signal,HSF1,"1.31 fold enrichment (6-mer frequency, TF over GST control)"
same,binding signal,SPIC,"1.35 fold enrichment (6-mer frequency, TF over GST control)"
same,binding signal,ELF4,"1.38 fold enrichment (6-mer frequency, TF over GST control)"
same,binding signal,ELK4,"1.23 fold enrichment (6-mer frequency, TF over GST control)"
same,binding signal,ETV2,"1.36 fold enrichment (6-mer frequency, TF over GST control)"
same,binding signal,ELF3,"1.32 fold enrichment (6-mer frequency, TF over GST control)"
same,binding signal,CRX,"1.14 fold enrichment (6-mer frequency, TF over GST control)"
same,binding signal,ETV1,"1.33 fold enrichment (6-mer frequency, TF over GST control)"
